A short description of assay [1]: qHTS assay to identify small molecule agonists of the estrogen receptor alpha (ER-alpha) signaling pathway in the presence of an antagonist - cell viability counter screen (AID 1259386). Also: nearly all actives have a fitted effect of over 30% in size. The following applies: VM7Luc4E2 viability, CellTiter-Fluor fluorescence, 22 h; series mostly up to 92.4 µM. The method, boiled down: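 Steps: 5-day stripped-FBS culture; seed and incubate 24hr; add ICI-182,780 (10.0nM final); pin 15-point compound titration; incubate 22hr at 37C; add CellTiter-Fluor at 21hr; read fluorescence.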
For orientation: Quantitative high-throughput screening tests each substance at several concentrations.

The nature of assay [2]: qHTS assay to identify small molecule agonists of the progesterone receptor (PR) signaling pathway - cell viability counter screen (AID 1346799; calls by dose curve; also: nearly all actives have a fitted effect of over 45% in size). The conditions noted are these: PR-UAS-bla HEK293T viability, CellTiter-Glo luminescence, 16 h; series mostly up to 92.4 µM. In outline: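 Counter screen in the PR-UAS-bla HEK293T wells (2% charcoal-stripped FBS, 16 h compound exposure at 37 C) after the bla read. CellTiter-Glo added, 30 min at room temperature, luminescence read as cell viability.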

A short description of assay [3]: qHTS assay to identify small molecule antagonists of the TGF-beta/Smad signaling pathway - cell viability counter screen (AID 1346824). Also: nearly all actives have a fitted effect of over 50% in size. The conditions noted are these: SBE-bla HEK293T viability, CellTiter-Glo luminescence; series mostly up to 76.8 µM. The method, boiled down:
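SBE-bla HEK 293T cells were plated overnight at 37 C, then given compounds in DMSO plus TGF-beta1 (added as 0.25 ng/mL solution) for 5 hr. After the bla read, CellTiter-Glo was added to the same wells and luminescence read after 30 min at room temperature.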

A short description of assay [4]: qHTS assay to identify small molecule agonists of the TGF-beta/Smad signaling pathway - cell viability counter screen (AID 1346829). Also: top concentration of the series differs between compounds; nearly all actives have a fitted effect of over 45% in size. The conditions noted are these: SBE-bla HEK293T viability, CellTiter-Glo luminescence, 5 h; series mostly up to 76.8 µM. In outline: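 SBE-bla HEK 293T cells plated overnight, compound exposure 5 hr at 37 C. Viability read in the same wells by CellTiter-Glo luminescence after 30 min at room temperature, following the beta-lactamase read.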

A short description of assay [5]: qHTS assay to identify small molecule agonists of the TGF-beta/Smad signaling pathway (AID 1346859; active = well fitted activation curve with a large enough effect in the signal ratio in the repeat runs, not every such curve was filed as active; the % refers to the signal ratio). The conditions noted are these: SBE-bla HEK293T, TGF-beta/Smad beta-lactamase reporter, 5 h; series mostly up to 76.8 µM. The method, boiled down: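 SBE-bla HEK293T cells plated overnight, then compound exposure for 5 h at 37 C. Beta-lactamase reporter read with LiveBLAzer B/G FRET substrate after 2 h at room temperature, fluorescence at 405 nm excitation, 460/530 nm emission.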

Assay [6] in a line: Human pregnane X receptor (PXR) small molecule agonists, qHTS cell viability counter screen (AID 1346977). Also: nearly all actives have a fitted effect of over 50% in size. The following applies: PXR-Luc HepG2 viability, CellTiter-Fluor, 24 h; series mostly up to 92.4 µM. In outline: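 PXR-Luc HepG2 cells (2,000/well, 5% charcoal-stripped FBS) preincubated 5 hr, then exposed to compounds 24 hr at 37 C. Viability read in the same wells by CellTiter-Fluor fluorescence, reagent added at 23 hr, 1 hr incubation.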

Assay [7] in a line: Caspase-3/7 induction in HepG2 cells by small molecules, qHTS assay (AID 1346978). Also: nearly all actives have a fitted effect of over 15% in size. The conditions noted are these: HepG2 caspase-3/7 activation, Caspase-Glo luminescence, 17 h; series mostly up to 92.4 µM. In outline: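 Wild-type HepG2 cells (2,000/well) were settled 5 h at 37 C, 5% CO2, then exposed to compounds in DMSO for 17 h. Caspase-3/7 activity was read by luminescence 30 min after adding Caspase-Glo 3/7 reagent at room temperature.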

The nature of assay [8]: Caspase-3/7 induction in CHO-K1 cells by small molecules, qHTS cell viability counter screen (AID 1346979). Also: nearly all actives have a fitted effect of over 35% in size. Also: potency is read from the fitted curve at half-maximal effect. The conditions noted are these: CellTiter-Fluor fluorescence, 17 h; series mostly up to 92.4 µM. In outline: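 Wild-type CHO-K1 cells (1,500/well) treated with compound after 5 h plating; after 16 h at 37C, viability read as CellTiter-Fluor fluorescence following 1 h reagent incubation, in the same wells as the caspase read.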

Assay [9] can be described thus: Caspase-3/7 induction in CHO-K1 cells by small molecules, qHTS assay (AID 1346980). Also: nearly all actives have a fitted effect of over 15% in size. The conditions noted are these: CHO-K1 caspase-3/7 induction, Caspase-Glo luminescence, 17 h; series mostly up to 92.4 µM. The method, boiled down: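 Wild-type cells were seeded at 1,500 per well and settled 5 hr at 37 C, 5% CO2, then exposed to DMSO-dissolved compounds for 17 hr. Caspase-Glo 3/7 reagent was added, and luminescence was read after 30min at room temperature.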

Assay [10] is described as follows: Caspase-3/7 induction in HepG2 cells by small molecules, qHTS cell viability counter screen (AID 1346981). Also: nearly all actives have a fitted effect of over 30% in size. Also: potency is read from the fitted curve at half-maximal effect. The following applies: CellTiter-Fluor fluorescence, 17 h; series mostly up to 92.4 µM. The method, boiled down:
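The parent HepG2 line is plated at 2,000 cells per well and rested 5 hr before compound pinning from DMSO stocks. Following a 16-hr treatment at 37 C, a fluorogenic live-cell substrate (CellTiter-Fluor) reports viability after 1 hr.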

The target of assay [11] is Nuclear receptor subfamily 1 group I member 2 (Homo sapiens) (UniProt O75469). Briefly: Human pregnane X receptor (PXR) small molecule agonists, qHTS assay (AID 1346982). Also: nearly all actives have a fitted effect of over 35% in size. The following applies: PXR-Luc HepG2, CYP3A4 luciferase reporter, 24 h; series mostly up to 92.4 µM. The method, boiled down:
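After plating in 5% charcoal-stripped FBS and a 5 hr rest, PXR-Luc HepG2 cells received compounds in DMSO. Following 24 hr at 37 C, ONE-Glo was added and light output read.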

The target of assay [12] is Acetylcholinesterase (Homo sapiens) (UniProt P22303). The assay can be described thus: Acetylcholinesterase (AChE) small molecule antagonists: colormetric cell-based qHTS assay (AID 1347395; calls by dose curve; also: nearly all actives have a fitted effect of over 30% in size). The conditions noted are these: SH-SY5Y cells AChE activity, colorimetric (Ellman); series mostly up to 115 µM. The method, boiled down:
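SH-SY5Y cells attached overnight, exposed to compound 30 min at 37 C, then given DTNB/acetylthiocholine; after 90 min at 37 C, colorimetric thiocholine read gives cellular AChE activity.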

The target of assay [13] is Thyrotropin-releasing hormone receptor (Homo sapiens) (UniProt P34981). The assay can be described thus: qHTS assay to identify small molecule antagonists of the thyrotropin-releasing hormone receptor (TRHR) signaling pathway (AID 1346877; active = well fitted inhibition curve with a large enough effect in the repeat runs, not every such curve was filed as active). The following applies: TRHR-HEK293, TRH-induced calcium fluorescence, antagonist mode; series mostly up to 51.3 µM. The method, boiled down:
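Human TRHR in HEK293 cells; inhibition of the intracellular calcium rise triggered by 1 nM TRH was followed by fluorescence over 3 min. Compounds were run at 15 concentrations, three replicates each.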

Assay [14] has the same target. Briefly: qHTS assay to identify small molecule agonists of the thyrotropin-releasing hormone receptor (TRHR) signaling pathway (AID 1346891; calls by dose curve). The following applies: TRHR-HEK293 calcium fluorescence, agonist mode; series mostly up to 57.6 µM. The method, boiled down: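 HEK293 cells expressing TRHR plated 18 h at 37 C/5% CO2, calcium dye-loaded 2 h at 37 C, then compound added (agonist mode); kinetic calcium fluorescence read 3 min at 1 s intervals; 15 concentrations in triplicate.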

The target of assay [15] is Nuclear receptor subfamily 1 group I member 2 (Rattus norvegicus) (UniProt Q9R1A7). Briefly: Rat pregnane X receptor (rPXR) activation by small molecules, qHTS assay (AID 1346983). Also: nearly all actives have a fitted effect of over 20% in size. The following applies: rPXR luciferase reporter cells, One-Glo luminescence, 24 h; hits give high values. The method, boiled down:
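Cell-based rPXR luciferase reporter assay, 2,000 cells per well, rested 5hr at 37 C before compound addition in DMSO, then 24 hr at 37 C. One-Glo reagent was added and luminescence read after 30 min at room temperature.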

In assay [16] the target is Progesterone receptor (Homo sapiens) (UniProt P06401). Briefly: qHTS assay to identify small molecule agonists of the progesterone receptor (PR) signaling pathway (AID 1346784; calls by dose curve; also: nearly all actives have a fitted effect of over 30% in size). The conditions noted are these: PR-UAS-bla HEK293T, beta-lactamase FRET ratio, 16 h; series mostly up to 92.4 µM. The method, boiled down:
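PR-UAS-bla HEK 293T cells (beta-lactamase reporter under UAS) in 2% charcoal-stripped FBS, dosed with 23 nL compound after 6 hr, incubated 16hr at 37C. LiveBLAzer B/G FRET substrate added, fluorescence read after 2 hours.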

For assay [17] the target is unchanged. The assay can be described thus: qHTS assay to identify small molecule antagonists of the progesterone receptor (PR) signaling pathway (AID 1346795; active = well fitted inhibition curve with a large enough effect in the signal ratio in the repeat runs, not every such curve was filed as active; the % refers to the signal ratio). The following applies: PR-UAS-bla HEK293T, beta-lactamase FRET ratio, 16 h; series mostly up to 92.4 µM. In outline:
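PR-UAS-bla HEK293T cells with beta-lactamase reporter under UAS control, in 2% charcoal-stripped FBS, treated with compounds plus 1 nM promegestone (R5020, final) for 16 hr at 37C. Read-out: FRET beta-lactamase substrate fluorescence after 2 hr at room temperature.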

Assay [18] can be described thus: qHTS assay to identify small molecule antagonists of the progesterone receptor (PR) signaling pathway - cell viability counter screen (AID 1346798). Also: nearly all actives have a fitted effect of over 50% in size. The following applies: PR-UAS-bla HEK293T viability, CellTiter-Glo luminescence, 16 h; series mostly up to 92.4 µM. In outline:
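PR-UAS-bla HEK293T cells, 3,000/well in 2% charcoal-stripped FBS medium, dosed with compounds plus R5020 agonist and incubated 16 h at 37C. Viability then measured in the same wells by CellTiter-Glo luminescence after 30 min at RT.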

The structures appear in SMILES notation. Values without a mark were called inactive. Records with an inconclusive call do not appear. Active and inactive are the calls of the source. Unless noted, calls follow the shape of the dose curve; as a rule, active = well fitted curve in the direction sought with a large enough effect in the repeat runs; inconclusive = weak or mixed curves; inactive = no such curve, though single readings can be large; an effect the other way counts as inactive or inconclusive.
% is scaled to controls: 0 for no effect and ±100 for the full control effect.

Thyrotropin-releasing hormone receptor (Homo sapiens), sequence (P34981 whole entry, looked up): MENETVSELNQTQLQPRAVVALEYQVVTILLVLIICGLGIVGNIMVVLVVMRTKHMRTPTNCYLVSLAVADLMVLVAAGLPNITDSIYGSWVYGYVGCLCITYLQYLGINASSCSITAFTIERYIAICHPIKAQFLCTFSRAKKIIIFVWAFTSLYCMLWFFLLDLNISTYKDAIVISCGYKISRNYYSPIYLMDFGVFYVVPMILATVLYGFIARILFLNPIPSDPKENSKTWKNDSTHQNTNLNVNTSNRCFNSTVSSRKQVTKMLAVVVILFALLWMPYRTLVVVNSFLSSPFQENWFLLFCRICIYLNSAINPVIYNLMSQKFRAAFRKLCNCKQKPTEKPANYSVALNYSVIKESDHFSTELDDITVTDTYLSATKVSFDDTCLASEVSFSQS
Acetylcholinesterase (Homo sapiens), sequence (P22303 whole entry, looked up): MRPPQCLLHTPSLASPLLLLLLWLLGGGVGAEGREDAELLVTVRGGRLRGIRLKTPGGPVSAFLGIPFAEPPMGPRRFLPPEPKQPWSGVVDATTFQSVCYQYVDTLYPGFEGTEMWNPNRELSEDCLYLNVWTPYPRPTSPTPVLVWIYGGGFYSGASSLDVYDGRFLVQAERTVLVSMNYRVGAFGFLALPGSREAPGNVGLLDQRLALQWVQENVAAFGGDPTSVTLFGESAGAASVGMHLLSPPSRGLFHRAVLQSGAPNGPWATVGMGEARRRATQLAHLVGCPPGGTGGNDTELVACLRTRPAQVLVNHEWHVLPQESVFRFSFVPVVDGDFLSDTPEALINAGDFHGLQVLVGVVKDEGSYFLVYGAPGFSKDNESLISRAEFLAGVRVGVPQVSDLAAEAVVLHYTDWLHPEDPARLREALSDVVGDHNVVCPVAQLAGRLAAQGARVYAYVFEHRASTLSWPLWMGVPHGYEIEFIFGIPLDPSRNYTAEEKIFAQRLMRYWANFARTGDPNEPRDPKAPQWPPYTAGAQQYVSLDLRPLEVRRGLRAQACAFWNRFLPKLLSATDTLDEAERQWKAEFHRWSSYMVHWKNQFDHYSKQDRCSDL
Progesterone receptor (Homo sapiens), sequence (P06401 whole entry, looked up): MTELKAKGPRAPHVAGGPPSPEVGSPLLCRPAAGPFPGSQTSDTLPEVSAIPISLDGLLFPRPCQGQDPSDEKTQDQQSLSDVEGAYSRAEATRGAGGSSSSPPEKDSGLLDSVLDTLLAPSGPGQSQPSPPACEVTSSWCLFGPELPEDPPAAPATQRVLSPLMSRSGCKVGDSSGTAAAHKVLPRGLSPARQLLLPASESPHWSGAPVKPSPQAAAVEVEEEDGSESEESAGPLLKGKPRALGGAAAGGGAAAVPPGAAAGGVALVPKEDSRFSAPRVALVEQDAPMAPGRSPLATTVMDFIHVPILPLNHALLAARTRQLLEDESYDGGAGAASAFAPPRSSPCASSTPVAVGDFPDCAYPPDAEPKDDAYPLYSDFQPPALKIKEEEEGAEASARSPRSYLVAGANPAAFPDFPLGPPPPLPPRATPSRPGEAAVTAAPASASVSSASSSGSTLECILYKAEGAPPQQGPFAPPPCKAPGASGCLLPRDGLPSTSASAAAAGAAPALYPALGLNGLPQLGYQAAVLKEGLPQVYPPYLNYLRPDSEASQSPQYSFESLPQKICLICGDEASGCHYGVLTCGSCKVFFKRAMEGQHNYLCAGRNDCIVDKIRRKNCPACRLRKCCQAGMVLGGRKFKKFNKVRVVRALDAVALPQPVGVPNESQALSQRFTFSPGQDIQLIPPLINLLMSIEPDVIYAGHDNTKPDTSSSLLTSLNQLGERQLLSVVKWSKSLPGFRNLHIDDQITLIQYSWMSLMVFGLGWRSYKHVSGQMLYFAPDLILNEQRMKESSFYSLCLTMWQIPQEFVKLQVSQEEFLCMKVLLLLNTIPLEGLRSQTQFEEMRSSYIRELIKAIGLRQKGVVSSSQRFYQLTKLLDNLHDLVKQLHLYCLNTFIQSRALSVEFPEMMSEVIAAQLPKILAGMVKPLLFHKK
Nuclear receptor subfamily 1 group I member 2 (Homo sapiens), sequence (O75469 whole entry, looked up): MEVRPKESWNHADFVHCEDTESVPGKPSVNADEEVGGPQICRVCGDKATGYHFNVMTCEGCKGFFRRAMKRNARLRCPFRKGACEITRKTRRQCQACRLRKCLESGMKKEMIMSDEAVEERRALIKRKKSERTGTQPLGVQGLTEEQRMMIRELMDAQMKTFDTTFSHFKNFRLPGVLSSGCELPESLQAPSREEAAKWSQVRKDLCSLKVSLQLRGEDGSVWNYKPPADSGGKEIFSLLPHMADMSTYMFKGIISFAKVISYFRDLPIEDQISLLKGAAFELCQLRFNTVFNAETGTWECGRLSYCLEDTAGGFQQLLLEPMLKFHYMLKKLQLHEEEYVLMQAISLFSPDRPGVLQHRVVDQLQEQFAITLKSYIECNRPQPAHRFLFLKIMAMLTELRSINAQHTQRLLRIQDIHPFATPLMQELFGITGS
Nuclear receptor subfamily 1 group I member 2 (Rattus norvegicus), sequence (Q9R1A7 whole entry, looked up): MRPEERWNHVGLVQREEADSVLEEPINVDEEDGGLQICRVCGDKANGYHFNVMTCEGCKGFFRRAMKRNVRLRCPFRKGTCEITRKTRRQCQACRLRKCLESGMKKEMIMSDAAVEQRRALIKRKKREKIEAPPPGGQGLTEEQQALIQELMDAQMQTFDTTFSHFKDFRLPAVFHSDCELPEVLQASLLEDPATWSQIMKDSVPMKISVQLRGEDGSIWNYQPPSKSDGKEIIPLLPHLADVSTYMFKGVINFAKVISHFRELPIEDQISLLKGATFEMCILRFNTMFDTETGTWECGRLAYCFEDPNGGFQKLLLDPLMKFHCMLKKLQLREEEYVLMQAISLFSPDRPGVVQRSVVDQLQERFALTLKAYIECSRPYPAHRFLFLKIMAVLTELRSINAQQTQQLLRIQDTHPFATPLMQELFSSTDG

With `CCCCC1C(=O)NC(=O)N(C2CCCCC2)C1=O` (stereo unspecified), the Potency result in assay [1], in assay [2], in [3], in assay [4], in assay [6] and in assay [7] was “inactive” each time. The Potency entry in [8], in [9], in [10], in assay [11] and in [12] was “inactive” throughout. In assay [5], the result was inactive.

For the molecule `C#C[C@]1(O)CC[C@H]2[C@@H]3CCC4=CC(=O)CCC4=C3C=C[C@@]21CC`, the Potency entry in assay [1], in assay [3], in assay [4], in [13], in assay [6] and in assay [7] was “inactive” each time. Further, the Potency entry in assay [9], in assay [10] and in [12] was “inactive” throughout. Further, the result in assay [14] was inactive. In addition, the Potency in [8] was 26.6 µM (active). The max activation in assay [15] was -15.2%.

With `ClCc1ccccc1Cl`, the Potency entry in [1], in [2], in assay [3], in assay [4], in assay [6] and in assay [7] was “inactive” in each case. Besides, the Potency entry in assay [8], in [9], in assay [10], in assay [11] and in [12] was “inactive” each time.

With `COc1ccc2c(c1OC)C(=O)O[C@H]2[C@@H]1c2cc3c(cc2CCN1C)OCO3`, the Potency entry in [16], in [17], in assay [18], in [2], in assay [3] and in [4] was “inactive” each time. The Potency result in assay [13] and in assay [7] was “inactive” each time. Besides, the result in [5] was inactive. Besides, the Potency in assay [8] and in [10] was 11.9 µM (active) throughout.

The values above are taken from PubChem BioAssay (Tox21).
